The values that follow come from the supplement of paper PMC10646978.

Each structure is given as a SMILES string. ± gives the standard deviation.

The subject of one assay is RAW-Dual (murine macrophage reporter line). Briefly: NF-kB reporter (SEAP) activity fold change vs agonist alone; higher = enhanced NF-kB activity. Conditions: modulator concentration 10 µM; agonist: MPLA […]. The method in brief:
(§1)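 Overnight stimulation with a PRR agonist followed pre-incubation for 1 hour at 37 °C with compound at 10 μM final. This was done in RAW-Dual murine macrophage reporter cells seeded at 50 000 per well in 384-well plates. NF-κB (SEAP, QUANTI-Blue absorbance at 620 nm) and IRF (Lucia luciferase, QUANTI-Luc luminescence) were read from the supernatant. Each reporter's fold change relative to the mean agonist-only control on the same plate was averaged over replicate plates.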
Regarding `COc1ccc(OC)c2sc(NC(=O)C(C)C)nc12`, the NF-kB reporter was 1 ± 0.031. Same read-out and setting: then `CCOC(=O)CC(C(=O)OCC)P(=O)(c1ccccc1)c1ccccc1` (centres undefined), with 1.02 ± 0.14. For the compound `CC1CC(=O)C2=C(C1)OC(N)=C(C#N)C2c1ccc(Cl)cc1` (centres undefined), the NF-kB reporter came to 0.928 ± 0.042. Same read-out and setting: the figure for `CC(=O)OC(OC(C)=O)c1ccc([N+](=O)[O-])cc1` is 1 ± 0.035.

Another assay shares this test system. The experiment in a line: IRF reporter (Lucia luciferase) activity fold change vs agonist alone; higher = enhanced IRF activity. Conditions: modulator concentration 10 µM; agonist: 3'3'-cGAMP 10 ug/mL. The method, boiled down:
as §1
Consider `CCCOc1ccc(C=CC(=O)Nc2ccc(S(=O)(=O)Nc3ncccn3)cc2)cc1OC`, for which the IRF reporter turned out to be 0.982 ± 0.035.

`CN(C)C1C(O)=C(C(N)=O)C(=O)C2(O)C(O)=C3C(=O)c4c(O)cccc4C(C)(O)C3CC12.Cl` (centres undefined): the IRF reporter was determined as 0.844 ± 0.056. As for `O=c1oc2cc(O)ccc2c2ccccc12`, the IRF reporter worked out at 0.813 ± 0.15. `CC(C)Oc1cccc(C(=O)NC(=S)N2CCN(c3ccc([N+](=O)[O-])cc3)CC2)c1`: the IRF reporter came to 0.829 ± 0.038. `O=c1[nH]nc(Br)c(=O)[nH]1`: the IRF reporter was 0.993 ± 0.11. Consider `NC(CO)(CO)CO.O=C(c1ccccc1)c1ccc2n1CCC2C(=O)O` (centres undefined), for which the IRF reporter was 0.933 ± 0.032. Consider `O=C(NCCN1CCN(c2ccc(F)cc2)CC1)c1ccno1`, for which the IRF reporter is 0.982 ± 0.059.

On to `N[C@H](Cc1ccccc1)C(=O)O`, for which the IRF reporter was 0.895 ± 0.076. Same read-out and setting: the figure for `O=c1[nH]c(NN=Cc2c3ccccc3cc3ccccc23)nc2ccccc12` is 0.935 ± 0.048. On the same count and under the same terms, then `Clc1ccc(Nc2nc3nonc3nc2NC2C3CC4CC(C3)CC2C4)cc1` (centres undefined), with 0.702 ± 0.27. As for `CCN(CC)CCOC(=O)C(c1ccccc1)C1CCCCC1.Cl` (centres undefined), the IRF reporter came out at 1.07 ± 0.033. Still for that read-out and setting: the figure for `CCOC(C#CCN(CC)CC)(c1ccccc1)c1ccccc1.Cl` is 0.773 ± 0.051; for `CCC(=O)c1c(O)cc(O)cc1O` it is 0.922 ± 0.056; for `C[C@@H]1CCN(C(=O)CC#N)C[C@@H]1N(C)c1ncnc2[nH]ccc12.O=C(O)CC(O)(CC(=O)O)C(=O)O` it is 0.182 ± 0.0066. Same read-out and setting: the figure for `Nc1ccc(O)c(C(=O)O)c1` is 0.956 ± 0.053.
